Inconclusive results are not listed. Where a call stands in place of a potency, no number is given. The source made the active and inactive calls. Calls come from the whole dose curve; as a rule, active = well fitted curve in the direction sought with a large enough effect; inconclusive = small, poorly fitted or top-dose-only effect, or another doubt; inactive = no such curve, though single readings can be large; an effect the other way counts as inactive or inconclusive.
Legend:
[1] = tested on: Zika virus NS2B-NS3 protease; assay: Primary screen GU AMC qHTS for Zika virus inhibitors (AID 1347154); conditions: Zika NS2B-NS3 unlinked protease, AMC fluorogenic substrate; series mostly up to 54.1 µM; note: nearly all actives have a fitted effect of over 70% in size
Outline: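 Unlinked Zika NS2B hydrophilic domain/NS3 protease domain noncovalent complex (25 nM final) in 10 mM Tris-HCl pH 8.0, 0.01% Tween 20, with AMC peptide substrate. Fluorescence (ex 340, em 450 nm) change over 15 min, room temperature; percent inhibition fitted to 4-parameter Hill equation.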

[2] = tested on: Zika virus NS2B-NS3 protease (linked construct); assay: Primary screen NINDS Rhodamine qHTS for Zika virus inhibitors (AID 1347160); conditions: purified NS2B-NS3 protease, Rhodamine110 substrate fluorescence; series mostly up to 57.1 µM; note: nearly all actives have a fitted effect of over 55% in size
Outline: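 Purified linked NS2B-NS3 protease (NS2B hydrophilic domain joined to NS3 protease by flexible linker), 25 nM in 10 mM Tris-HCl pH 8.0, 0.01% Tween 20. Compounds titrated, 15 min preincubation at room temperature; 1.5 microM Rhodamine110 substrate, FITC fluorescence change over 15 min.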

Row | SMILES | Potency [1] | outcome [2]
1 | O=C(O)CNC(=O)c1ccccc1 | inactive | 
2 | CC(=O)OCC(=O)[C@@]1(O)CC[C@H]2[C@@H]3CCC4=CC(=O)C=C[C@]4(C)[C@H]3[C@@H](O)C[C@@]21C | inactive | inactive
3 | C=C1C[C@H]2[C@@H]3C=C(C)C4=CC(=O)CC[C@]4(C)[C@H]3CC[C@]2(C)[C@@]1(OC(C)=O)C(C)=O | inactive | 
4 | O=C1OC(c2ccc(O)cc2)(c2ccc(O)cc2)c2ccccc21 | inactive | 
5 | Cc1ccccc1C(=O)Nc1ccc(C(=O)N2CCCC(N(C)C)c3ccccc32)cc1 (stereo not given) | inactive | inactive
6 | CCCCS(=O)(=O)N[C@@H](Cc1ccc(OCCCCC2CCNCC2)cc1)C(=O)O | inactive | inactive
7 | CC(=O)Oc1ccc2c(c1)CC[C@@H]1[C@@H]2CC[C@]2(C)[C@@H](O)CC[C@@H]12 | inactive | 
8 | CN1[C@@H]2CC[C@H]1CC(OC(=O)c1c[nH]c3ccccc13)C2 (stereo not given in full) | inactive | inactive
9 | Cc1ccnc(NS(=O)(=O)c2ccc(N)cc2)n1 | inactive | 
10 | OC[C@H]1O[C@H](O[C@]2(CCl)O[C@H](CCl)[C@@H](O)[C@@H]2O)[C@H](O)[C@@H](O)[C@H]1Cl | inactive | inactive
11 | COc1cccc(OC)c1C(=O)N[C@@H]1C(=O)N2[C@@H]1SC(C)(C)[C@@H]2C(=O)O | inactive | inactive
12 | COC(=O)C1=C(C)NC(C)=C(C(=O)O[C@@H]2CCCN(Cc3ccccc3)C2)[C@@H]1c1cccc([N+](=O)[O-])c1 | inactive | inactive
13 | C[C@H](CCC(=O)O)[C@H]1CC[C@H]2[C@@H]3C(=O)C[C@@H]4CC(=O)CC[C@]4(C)[C@H]3CC(=O)[C@]12C | inactive | 
14 | CCCSS/C(CCO)=C(\C)N(C=O)Cc1cnc(C)nc1N | inactive | 
15 | CC(=O)O[C@]1(C(C)=O)CC[C@H]2[C@@H]3C[C@H](C)C4=CC(=O)CC[C@]4(C)[C@H]3CC[C@@]21C | inactive | inactive
16 | CN(C)CCOc1ccccc1Cc1ccccc1 | inactive | 
17 | CN1C(CCl)Nc2cc(Cl)c(S(N)(=O)=O)cc2S1(=O)=O (stereo not given) | inactive | inactive
18 | Cc1ccc(C(=O)C(C)CN2CCCCC2)cc1 (stereo not given) | inactive | inactive
19 | O=c1[nH]c(=O)n([C@H]2CCCO2)cc1F | inactive | inactive
